According to PubChem BioAssay:
Where “and” joins values, the source holds several entries; their conditions need not be identical. Equal values may be shown once. Calls of active or inactive are those of the source.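 How the source made its calls, unless noted: active means inhibition at or above 50% relative to wild type and mutant plate controls; inactive means inhibition below 50%.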

Experiments:
[1] = inhibitors of TNFa-induced NFkB p65 translocation, primary screen, imaging, HUVEC, MLSMR starter and 10KST1 sets (AID 438;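 active means inhibition above 20% together with a positive visual image hit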;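 further: compound added about 3h40 before a 20 min TNFalpha stimulation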;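 on inhibition: signal is the nuclear over cytoplasmic p65 intensity ratio per well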); settings: HUVEC TNFa-induced p65 nuclear translocation; cell count: measured here: nuclei count (cytotoxicity indicator), at 2.08 µM unless noted; inhibition: at 2 µM, stronger effect = higher value unless noted
[2] = inhibitors of mutant huntingtin aggregation, primary screen, imaging, exon1htt(103Q)mCFP cells, high-content imaging (AID 483;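 active means visual image review flags a hit and inhibition of aggregation exceeds 20%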;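 further: compound exposure lasted 3 days before fixation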;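 on nuclei count: percent of the per-plate median nuclei count of sample wells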); settings: exon1htt(103Q)mCFP cell line, aggregate imaging, at 2 µM; inhibition of aggregation: stronger effect = higher value; nuclei count: measured here: cell count, toxicity
[3] = inhibitors of E-selectin induction by TNFa, primary screen, imaging, HUVEC, immunofluorescence, MLSMR starter and 10KST1 sets (AID 487;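 active means visually confirmed hit in the image check and inhibition above 20%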;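 on inhibition: signal is fraction of cell area covered by stained E-selectin grains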;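 on nuclei count: 100% = median nuclei count of all wells on the same plate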); settings: HUVEC TNFalpha-induced E-selectin immunofluorescence imaging, at 2 µM; inhibition: stronger effect = higher value; nuclei count: measured here: cell number, toxicity
[4] = DUSP6 inhibitors restoring Erk phosphorylation by chemical complementation, primary imaging in DUSP6-transfected HeLa (AID 609;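 active means compounds giving at least 50% inhibition in the cell-based MKP-3 phosphatase rescue imaging test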;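 on inhibition: phospho-Erk level distribution per well compared with pooled transfected vehicle control wells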); settings: HeLa MKP-3 transfected, phospho-Erk imaging KS statistic, at 10 µM
[5] = molecular target: Dual specificity protein phosphatase 6 (Homo sapiens) (UniProt Q16828); assay: as above; settings: HeLa MKP-3 transfected, phospho-Erk imaging KS statistic, at 10 µM, stronger effect = higher value
[6] = molecular target: Voltage-gated potassium channel subunit beta-2 (Rattus norvegicus) (UniProt P62483); assay: KvBeta enzyme negative modulators, primary screen, biochemical, NADPH fluorescence (AID 622;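 active means fluorescence slope higher than the sample average by over 3 SD, cut at about -0.22 in these data, passing the limit was not always enough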;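 further: slope of raw intensity against log time taken from 70 to 1610 s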); settings: recombinant KvBeta, 4-cyanobenzaldehyde reduction, at 10 µM, stronger effect = higher value
[7] = molecular target: Voltage-gated potassium channel subunit beta-2 (Rattus norvegicus) (UniProt P62483); assay: KvBeta positive modulators, primary screen, biochemical, NADPH fluorescence (AID 623;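 active means NADPH fluorescence slope more negative than the mean of all samples by about 3 SD, 99.7% confidence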;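 further: fluorescence intensity change per second fitted from 20 to 320 s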); settings: Recombinant KvBeta, NADPH fluorescence decrease slope, 10 min; at 10 µM; stronger effect = lower value
[8] = molecular target: Alpha-2C adrenergic receptor (Homo sapiens) (UniProt P18825); assay: modulators of alpha2C/GIRK thallium flux, primary screen, cell-based, HEK293 alpha2C/GIRK1/2 (AID 624;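 active means fluorescence slope after compound addition differing from the mean of all screened samples at 99.7% confidence, in either direction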;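 further: slope of fluorescence ratio to pre-addition baseline per second over 15 to 24 s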); settings: thallium flux BTC fluorescence, at 10 µM, actives lie on both sides
[9] = inhibitors of larval lipid processing in zebrafish, primary screen, whole organism, PED6 fluorescence, gall bladder and intestine (AID 686;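 active means a full or partial loss of lipid-probe fluorescence in the fish gall bladder, intestine or both, judged by eye; inactive means no fluorescence loss, or compound toxic to the fish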;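 further: larvae 5 to 7 days old with five fish per well; signal comes from phospholipase A2 cleavage of quenched PED6 carried via bile; overnight exposure to compound and PED6 before scoring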); settings: Zebrafish larvae PED6 lipid processing, fluorescence scoring
[10] = inhibitors of Chlamydomonas gravitaxis, primary screen, whole organism, Chlamydomonas reinhardtii, WT vs cilia-less mutant, absorbance, 96-well (AID 463189); settings: OD600 absorbance, 2 days, at 10 µM, stronger effect = higher value;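 further: 0% = wild type cc124 cells in DMSO and 100% = ciliumless bld1 mutant cells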
[11] = inhibitors of Sendai virus-induced IRF3 signaling, primary screen, TLR/RLR signaling modifier project, cell-based, Sendai virus stimulus, luciferase, 10K MLSCN set (AID 602276;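 active means inhibition at or above 50% at 10 µM; inactive means inhibition below 50%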;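 further: firefly luciferase from ISG56 promoter only with Renilla not read in this screen; 0% = Sendai virus plus DMSO and 100% = medium plus DMSO without virus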); settings: HEK293 RL24 IRF3 luciferase reporter, at 10 µM, stronger effect = higher value
[12] = inhibitors of poly I:C-induced TLR3 signaling, primary screen, cell-based, poly I:C stimulus, luciferase, 10K MLSCN set (AID 602277;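 active means inhibition of the reporter signal at or above 50%; inactive means inhibition below 50%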); settings: HEK293-TLR3 RL24 IRF3 luciferase reporter, at 10 µM, stronger effect = higher value
[13] = molecular target: Muscarinic acetylcholine receptor M4 (Homo sapiens) (UniProt P08173); assay: compounds altering M4/GIRK thallium flux, either direction, primary screen, M4 allosteric agonist project, cell-based, HEK293 M4/GIRK, BTC-AM (AID 625;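 active means fluorescence slope after compound addition differing from the mean of all tested samples at 99.7% confidence, mostly higher but some lower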;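 further: thallium influx through GIRK channels coupled to M4 in HEK293 cells with BTC-AM dye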); settings: at 10 µM, actives lie on both sides
[14] = measured here: cell density z-score
[15] = measured here: nuclear c-Myc green intensity z-score
[16] = measured here: nuclear pErk red intensity z-score, stronger effect = higher value

Sequence of Dual specificity protein phosphatase 6 (Homo sapiens) (Q16828 whole entry, looked up): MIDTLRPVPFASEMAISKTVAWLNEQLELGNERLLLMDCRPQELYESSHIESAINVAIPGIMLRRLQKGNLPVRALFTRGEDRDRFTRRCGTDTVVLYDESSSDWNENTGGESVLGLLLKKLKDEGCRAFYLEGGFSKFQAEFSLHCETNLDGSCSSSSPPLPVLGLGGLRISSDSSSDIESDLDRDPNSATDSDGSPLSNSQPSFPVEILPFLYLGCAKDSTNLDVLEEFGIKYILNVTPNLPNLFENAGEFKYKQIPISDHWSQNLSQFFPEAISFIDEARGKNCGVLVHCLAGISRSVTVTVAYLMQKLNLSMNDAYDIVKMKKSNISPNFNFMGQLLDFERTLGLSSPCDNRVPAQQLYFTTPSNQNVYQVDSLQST
Sequence of Voltage-gated potassium channel subunit beta-2 (Rattus norvegicus) (P62483 whole entry, looked up): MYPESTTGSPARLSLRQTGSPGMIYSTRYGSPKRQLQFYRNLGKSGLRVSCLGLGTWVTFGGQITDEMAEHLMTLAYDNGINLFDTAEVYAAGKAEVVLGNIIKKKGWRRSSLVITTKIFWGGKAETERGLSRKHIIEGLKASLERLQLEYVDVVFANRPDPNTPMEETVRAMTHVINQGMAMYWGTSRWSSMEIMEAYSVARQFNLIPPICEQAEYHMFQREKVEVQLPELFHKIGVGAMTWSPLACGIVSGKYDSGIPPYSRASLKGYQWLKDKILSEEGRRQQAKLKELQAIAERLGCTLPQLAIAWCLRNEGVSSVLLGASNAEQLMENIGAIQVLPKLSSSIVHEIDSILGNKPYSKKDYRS
Sequence of Alpha-2C adrenergic receptor (Homo sapiens) (P18825 whole entry, looked up): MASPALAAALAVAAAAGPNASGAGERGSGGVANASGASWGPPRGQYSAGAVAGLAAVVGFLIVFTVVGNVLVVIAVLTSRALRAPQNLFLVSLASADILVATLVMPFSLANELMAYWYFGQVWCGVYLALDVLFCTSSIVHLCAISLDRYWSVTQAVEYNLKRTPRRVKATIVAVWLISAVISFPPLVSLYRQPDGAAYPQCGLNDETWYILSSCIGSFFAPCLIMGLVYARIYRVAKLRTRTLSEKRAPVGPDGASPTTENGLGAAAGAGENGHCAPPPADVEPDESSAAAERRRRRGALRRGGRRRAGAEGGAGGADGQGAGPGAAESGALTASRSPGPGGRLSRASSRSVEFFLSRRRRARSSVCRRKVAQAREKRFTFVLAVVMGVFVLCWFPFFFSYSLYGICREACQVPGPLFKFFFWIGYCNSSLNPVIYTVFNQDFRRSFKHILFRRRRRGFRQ
Sequence of Muscarinic acetylcholine receptor M4 (Homo sapiens) (P08173 whole entry, looked up): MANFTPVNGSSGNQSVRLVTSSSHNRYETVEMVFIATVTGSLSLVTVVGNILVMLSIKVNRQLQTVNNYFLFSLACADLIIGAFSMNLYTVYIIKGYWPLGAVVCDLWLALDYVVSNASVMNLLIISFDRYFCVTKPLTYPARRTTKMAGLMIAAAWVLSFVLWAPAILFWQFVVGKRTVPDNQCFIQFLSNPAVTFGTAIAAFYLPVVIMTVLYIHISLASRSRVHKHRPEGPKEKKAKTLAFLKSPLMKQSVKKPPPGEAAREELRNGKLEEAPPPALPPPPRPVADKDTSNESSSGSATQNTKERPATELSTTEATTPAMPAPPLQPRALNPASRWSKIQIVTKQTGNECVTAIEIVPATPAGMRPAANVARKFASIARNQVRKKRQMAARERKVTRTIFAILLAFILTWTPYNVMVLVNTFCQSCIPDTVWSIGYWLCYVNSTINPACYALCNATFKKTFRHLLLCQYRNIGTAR

CC[C@@H](CO)NC(=O)[C@@H]1C=C2c3cccc4c3c(cn4C)C[C@H]2N(C)C1
cell count [1]: 540
inhibition [1]: -4.2% (inactive)
inhibition of aggregation [2]: -7.9% (inactive)
nuclei count [2]: 89.4%
inhibition [3]: -32.5% (inactive)
nuclei count [3]: 113%
z-score [4, 14]: 0.785
z-score [4, 15]: -0.624
z-score [4, 16]: -1.05
inhibition [5]: 5.79% (inactive)
fluorescence slope [6]: -0.107 (active)
NADPH fluorescence slope [7]: -2e-06 (inactive)
slope [8]: 0.0047 (inactive)
outcome [9]: inactive
inhibition [10]: 5.16% (inactive) and -19.2% (inactive)
inhibition [11]: 18% (inactive)
inhibition [12]: 38% (inactive)

c1ccc2c(c1)[nH]c1cnccc12
cell count [1]: 584
inhibition [1]: -5.4% (inactive)
inhibition of aggregation [2]: -8.3% (inactive)
nuclei count [2]: 86.9%
inhibition [3]: -52.4% (inactive)
nuclei count [3]: 113%
z-score [4, 14]: 0.863
z-score [4, 15]: -0.369
z-score [4, 16]: 0.512
inhibition [5]: -10.4% (inactive)
fluorescence slope [6]: -0.166 (active)
NADPH fluorescence slope [7]: 2.2e-05 (inactive)
slope [8]: 0.00469 (inactive)
outcome [9]: inactive
inhibition [10]: 6.75% (inactive)
inhibition [11]: 2.27% (inactive)
inhibition [12]: 16.3% (inactive)

CCC(COC(=O)c1cc(OC)c(OC)c(OC)c1)(c1ccccc1)N(C)C (stereo unspecified)
cell count [1]: 445
inhibition [1]: -6.3% (inactive)
inhibition of aggregation [2]: 12.7% (inactive)
nuclei count [2]: 92.2%
inhibition [3]: -6.1% (inactive)
nuclei count [3]: 92.2%
z-score [4, 14]: -0.162
z-score [4, 15]: 0.437
z-score [4, 16]: -0.404
inhibition [5]: 3.45% (inactive)
fluorescence slope [6]: -0.498 (inactive)
NADPH fluorescence slope [7]: -7.2e-05 (inactive)
slope [8]: 0.00446 (inactive)
outcome [9]: inactive
inhibition [10]: -3.48% (inactive)
inhibition [11]: 1.96% (inactive)
inhibition [12]: 35% (inactive)

O=c1[nH]c(=O)n(-c2cccc3ccccc23)c(O)c1C=NCCCn1ccnc1
cell count [1]: 430
inhibition [1]: 2.6% (inactive)
inhibition of aggregation [2]: -2.6% (inactive)
nuclei count [2]: 113%
inhibition [3]: -19% (inactive)
nuclei count [3]: 71.8%
z-score [4, 14]: 0.0574
z-score [4, 15]: -0.666
z-score [4, 16]: -0.681
inhibition [5]: -5.95% (inactive)
fluorescence slope [6]: -0.411 (inactive)
NADPH fluorescence slope [7]: -2.1e-05 (inactive)
slope [8]: 0.00458 (inactive)
fluorescence slope [13]: 0.00656 (inactive)
outcome [9]: inactive
inhibition [10]: -5.53% (inactive)
inhibition [11]: 19% (inactive)
inhibition [12]: 17.8% (inactive)

c1ccc(Cn2ccnc2)cc1
cell count [1]: 630
inhibition [1]: 3.1% (inactive)
inhibition of aggregation [2]: 16.2% (inactive)
nuclei count [2]: 94.6%
inhibition [3]: -120% (inactive)
nuclei count [3]: 130%
z-score [4, 14]: 1.25
z-score [4, 15]: -0.35
z-score [4, 16]: 1.06
inhibition [5]: 8% (inactive)
fluorescence slope [6]: -0.486 (inactive)
NADPH fluorescence slope [7]: 3.7e-06 (inactive)
slope [8]: 0.00411 (inactive)
outcome [9]: inactive
inhibition [10]: -7.16% (inactive)
inhibition [11]: 20.5% (inactive)
inhibition [12]: 27.2% (inactive)

CC(C)N(CCC(C(N)=O)(c1ccccc1)c1ccccn1)C(C)C (stereo unspecified)
cell count [1]: 539
inhibition [1]: -8.5% (inactive)
inhibition of aggregation [2]: -2.7% (inactive)
nuclei count [2]: 104%
inhibition [3]: -22.4% (inactive)
nuclei count [3]: 106%
z-score [4, 14]: -0.772
z-score [4, 15]: 0.954
z-score [4, 16]: 0.768
inhibition [5]: 9.37% (inactive)
fluorescence slope [6]: -0.515 (inactive)
NADPH fluorescence slope [7]: -7.6e-05 (inactive)
slope [8]: 0.00456 (inactive)
outcome [9]: inactive
inhibition [10]: 1.35% (inactive) and 4.32% (inactive) and 26.6% (inactive)
inhibition [11]: 6.44% (inactive)
inhibition [12]: 34% (inactive)

CCCCCCn1c(O)c(C=NC2CCN(Cc3ccccc3)CC2)c(=O)[nH]c1=O
cell count [1]: 592
inhibition [1]: -3.3% (inactive)
inhibition of aggregation [2]: -17.9% (inactive)
nuclei count [2]: 112%
inhibition [3]: -34.2% (inactive)
nuclei count [3]: 131%
z-score [4, 14]: 2
z-score [4, 15]: -0.0485
z-score [4, 16]: 0.697
inhibition [5]: 19.3% (inactive)
fluorescence slope [6]: -0.332 (inactive)
NADPH fluorescence slope [7]: -2.2e-05 (inactive)
slope [8]: 0.0054 (inactive)
outcome [9]: inactive
inhibition [10]: 25.8% (inactive)
inhibition [11]: 11.7% (inactive)
inhibition [12]: -13.6% (inactive)

CNCC(O)c1ccc(O)cc1 (stereo unspecified)
cell count [1]: 624
inhibition [1]: 3.3% (inactive)
inhibition of aggregation [2]: 4.2% (inactive)
nuclei count [2]: 102%
inhibition [3]: -43.9% (inactive)
nuclei count [3]: 118%
z-score [4, 14]: -0.968
z-score [4, 15]: -0.213
z-score [4, 16]: 1.33
inhibition [5]: -0.828% (inactive)
fluorescence slope [6]: -0.493 (inactive)
NADPH fluorescence slope [7]: 1.3e-05 (inactive)
slope [8]: 0.00558 (inactive)
outcome [9]: inactive
inhibition [10]: -0.226% (inactive) and -8.32% (inactive)
inhibition [11]: 14.9% (inactive)
inhibition [12]: 28.2% (inactive)

NCC1(CC(=O)O)CCCCC1
cell count [1]: 645
inhibition [1]: -5.2% (inactive)
inhibition of aggregation [2]: -6.5% (inactive)
nuclei count [2]: 100%
inhibition [3]: -78.6% (inactive)
nuclei count [3]: 116%
z-score [4, 14]: -0.493
z-score [4, 15]: 0.124
z-score [4, 16]: -0.808
inhibition [5]: 1.38% (inactive)
fluorescence slope [6]: -0.493 (inactive)
NADPH fluorescence slope [7]: -3.2e-05 (inactive)
slope [8]: 0.00518 (inactive)
outcome [9]: inactive
inhibition [10]: 4.56% (inactive) and -5.83% (inactive)
inhibition [11]: -3.61% (inactive)
inhibition [12]: 3.7% (inactive)

CN(C)[C@@H]1C(=O)C(C(N)=O)=C(O)[C@@]2(O)C(=O)C3=C(O)c4c(O)ccc(Cl)c4[C@@](C)(O)C3C[C@@H]12 (stereo partly specified)
cell count [1]: 634
inhibition [1]: -1.6% (inactive)
inhibition of aggregation [2]: 76.3% (active)
nuclei count [2]: 102%
inhibition [3]: -43.7% (inactive)
nuclei count [3]: 123%
z-score [4, 14]: -1.02
z-score [4, 15]: 0.954
z-score [4, 16]: -0.997
inhibition [5]: 21.2% (inactive)
fluorescence slope [6]: -0.468 (inactive)
NADPH fluorescence slope [7]: -6.5e-07 (inactive)
slope [8]: 0.00588 (inactive)
outcome [9]: inactive
inhibition [10]: 51.9% (active)
inhibition [11]: 23% (inactive)
inhibition [12]: 44.9% (inactive)
